Among all 5,500 compounds or so, about 2,000 (36%) were called active. Inconclusive results (about 18%) are left out. Rule as the data show it: active = normalized growth mostly below about 0.91 (no sharp cut-off); inconclusive = no clear call, values can overlap the other calls; inactive = mostly above about 0.92. Some of the results follow.
Test: chemical genetic growth profiling, strain panel (AID 1159580);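 also: tested at 20 µM; growth read once vehicle control cultures reached saturation at 30 °C; 1 = growth at the plate median or of vehicle wells; lower values mean less growth of the strain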
Details: growth OD
[1] = S. cerevisiae deletion strains, locus YCL061C, strain MRC1, active compounds read low
[2] = S. cerevisiae deletion strains, locus YJL187C, strain SWE1, active compounds read low
[3] = S. cerevisiae deletion strains, locus YAL013W, strain DEP1, active compounds read low
[4] = S. cerevisiae deletion strains, locus YBR229C, strain ROT2, active compounds read low
[5] = S. cerevisiae deletion strains, locus YDL101C, strain DUN1, active compounds read low
[6] = S. cerevisiae deletion strains, locus YDR150W, strain NUM1, active compounds read low
[7] = S. cerevisiae deletion strains, locus YEL061C, strain CIN8, active compounds read low
[8] = S. cerevisiae deletion strains, locus YGR078C, strain PAC10, active compounds read low
[9] = S. cerevisiae deletion strains, locus YHR030C, strain SLT2, active compounds read low
[10] = S. cerevisiae deletion strains, locus YHR087W, strain rtc3, active compounds read low
[11] = S. cerevisiae deletion strains, locus YJR043C, strain POL32, active compounds read low
[12] = S. cerevisiae deletion strains, locus YJR075W, strain HOC1, active compounds read low
[13] = S. cerevisiae deletion strains, locus YKL190W, strain CNB1, active compounds read low
[14] = S. cerevisiae deletion strains, locus YLR039C, strain RIC1, active compounds read low
[15] = S. cerevisiae deletion strains, locus YLR058C, strain SHM2 (second series), active compounds read low
[16] = S. cerevisiae deletion strains, locus YLR085C, strain ARP6, active compounds read low
[17] = S. cerevisiae deletion strains, locus YLR262C, strain YPT6, active compounds read low
[18] = S. cerevisiae deletion strains, locus YML094W, strain GIM5, active compounds read low
[19] = S. cerevisiae deletion strains, locus YMR219W, strain ESC1, active compounds read low
[20] = S. cerevisiae deletion strains, locus YMR263W, strain SAP30, active compounds read low
[21] = S. cerevisiae deletion strains, locus YNL153C, strain GIM3, active compounds read low
[22] = S. cerevisiae deletion strains, locus YNL298W, strain CLA4 (second series), active compounds read low
[23] = S. cerevisiae deletion strains, locus YNL322C, strain KRE1, active compounds read low
[24] = S. cerevisiae deletion strains, locus YNR030W, strain Alg12, active compounds read low
[25] = S. cerevisiae deletion strains, locus YOL006C, strain TOP1, active compounds read low
[26] = S. cerevisiae deletion strains, locus YPL055C, strain LGE1, active compounds read low
[27] = S. cerevisiae deletion strains, locus YPL241C, strain CIN2, active compounds read low
[28] = S. cerevisiae deletion strains, locus YPR135W, strain CTF4, active compounds read low
[29] = S. cerevisiae strains, strain wild type, active compounds read low

Measured: normalized growth

Cc1ccc(-c2nc3ccc(C)cn3c2CC(=O)N(C)C)cc1
inactive: S. cerevisiae deletion strains, locus YAL021C, strain ccr4, active compounds read low 1.06 | S. cerevisiae deletion strains, locus YAL026C, strain drs2, active compounds read low 1.01 | S. cerevisiae deletion strains, locus YAL030W, strain snc1, active compounds read low 1.02 | S. cerevisiae deletion strains, locus YBL061C, strain skt5, active compounds read low 0.998 | S. cerevisiae deletion strains, locus YBR009C, strain hhf1, active compounds read low 1.02 | S. cerevisiae deletion strains, locus YBR023C, strain chs3, active compounds read low 0.989 | S. cerevisiae deletion strains, locus YBR171W, strain sec66, active compounds read low 1.04 | S. cerevisiae deletion strains, locus YBR231C, strain swc5, active compounds read low 0.966 | S. cerevisiae deletion strains, locus YBR279W, strain paf1, active compounds read low 0.993 | S. cerevisiae deletion strains, locus YCL011C, strain gbp2, active compounds read low 1.01 | S. cerevisiae deletion strains, locus YCL016C, strain dcc1, active compounds read low 0.987 | [1] 1.02 | S. cerevisiae deletion strains, locus YCL069W, strain vba3, active compounds read low 1.02 | S. cerevisiae deletion strains, locus YCR088W, strain abp1, active compounds read low 1.03 | S. cerevisiae deletion strains, locus YDL005C, strain med2, active compounds read low 1.01 | S. cerevisiae deletion strains, locus YDL040C, strain nat1, active compounds read low 1 | S. cerevisiae deletion strains, locus YDR001C, strain nth1, active compounds read low 1.02 | S. cerevisiae deletion strains, locus YDR069C, strain doa4, active compounds read low 1.01 | S. cerevisiae deletion strains, locus YDR137W, strain rgp1, active compounds read low 1.05 | S. cerevisiae deletion strains, locus YDR159W, strain sac3, active compounds read low 0.96 | S. cerevisiae deletion strains, locus YDR195W, strain ref2 1 | S. cerevisiae deletion strains, locus YDR297W, strain sur2, active compounds read low 1 | S. cerevisiae deletion strains, locus YDR334W, strain swr1, active compounds read low 1.02 | S. cerevisiae deletion strains, locus YDR335W, strain msn5, active compounds read low 0.991 | S. cerevisiae deletion strains, locus YDR392W, strain spt3, active compounds read low 0.939 | S. cerevisiae deletion strains, locus YEL003W, strain gim4, active compounds read low 1.01 | S. cerevisiae deletion strains, locus YEL037C, strain rad23, active compounds read low 1.01 | S. cerevisiae deletion strains, locus YEL061C, strain CIN8 (second series), active compounds read low 1.01 | S. cerevisiae deletion strains, locus YER015W, strain faa2, active compounds read low 1.02 | S. cerevisiae deletion strains, locus YER016W, strain bim1, active compounds read low 1.01 | S. cerevisiae deletion strains, locus YER111C, strain swi4, active compounds read low 1.03 | S. cerevisiae deletion strains, locus YER155C, strain BEM2 (second series), active compounds read low 0.998 | S. cerevisiae deletion strains, locus YFR010W, strain ubp6, active compounds read low 1.02 | S. cerevisiae deletion strains, locus YGL167C, strain pmr1, active compounds read low 0.996 | S. cerevisiae deletion strains, locus YGL173C, strain kem1, active compounds read low 1.01 | S. cerevisiae deletion strains, locus YGL227W, strain vid30, active compounds read low 1.01 | S. cerevisiae deletion strains, locus YGL240W, strain doc1, active compounds read low 1.09 | S. cerevisiae deletion strains, locus YGL253W, strain hxk2, active compounds read low 0.999 | S. cerevisiae deletion strains, locus YHR013C, strain ard1, active compounds read low 1.06 | S. cerevisiae deletion strains, locus YHR027C, strain rpn1, active compounds read low 0.981 | S. cerevisiae deletion strains, locus YHR142W, strain chs7, active compounds read low 1.03 | S. cerevisiae deletion strains, locus YJL092W, strain hpr5, active compounds read low 1.02 | S. cerevisiae deletion strains, locus YJL095W, strain BCK1 (second series), active compounds read low 1.01 | S. cerevisiae deletion strains, locus YJL115W, strain asf1, active compounds read low 1.02 | S. cerevisiae deletion strains, locus YJL129C, strain trk1, active compounds read low 1 | S. cerevisiae deletion strains, locus YJL154C, strain vps35, active compounds read low 1.02 | S. cerevisiae deletion strains, locus YJL164C, strain tpk1, active compounds read low 1.01 | S. cerevisiae deletion strains, locus YJL166W, strain qcr8, active compounds read low 1.03 | [2] 1.01 | S. cerevisiae deletion strains, locus YKL160W, strain elf1, active compounds read low 0.997 | S. cerevisiae deletion strains, locus YKR026C, strain gcn3, active compounds read low 1.02 | S. cerevisiae deletion strains, locus YKR091W, strain srl3, active compounds read low 1.03 | S. cerevisiae deletion strains, locus YLL001W, strain dnm1, active compounds read low 0.988 | S. cerevisiae deletion strains, locus YLL026W, active compounds read low 0.999 | S. cerevisiae deletion strains, locus YLL041C, strain sdh2, active compounds read low 1.01 | S. cerevisiae deletion strains, locus YLR027C, strain aat2, active compounds read low 1.02 | S. cerevisiae deletion strains, locus YLR221C, strain rsa3, active compounds read low 0.974 | S. cerevisiae deletion strains, locus YLR258W, strain gsy2, active compounds read low 1.03 | S. cerevisiae deletion strains, locus YLR262C, strain YPT6 (second series), active compounds read low 1.01 | S. cerevisiae deletion strains, locus YLR320W, strain mms22, active compounds read low 0.991 | S. cerevisiae deletion strains, locus YLR342W, strain FKS1, active compounds read low 0.987 | S. cerevisiae deletion strains, locus YLR357W, strain rsc2, active compounds read low 1.01 | S. cerevisiae deletion strains, locus YLR370C, strain arc18, active compounds read low 0.978 | S. cerevisiae deletion strains, locus YLR384C, strain iki3, active compounds read low 0.975 | S. cerevisiae deletion strains, locus YML120C, strain ndi1, active compounds read low 0.984 | S. cerevisiae deletion strains, locus YMR058W, strain fet3, active compounds read low 1.02 | S. cerevisiae deletion strains, locus YMR125W, strain sto1, active compounds read low 1.03 | S. cerevisiae deletion strains, locus YMR129W, active compounds read low 0.978 | S. cerevisiae deletion strains, locus YMR205C, strain PFK2, active compounds read low 1 | S. cerevisiae deletion strains, locus YMR231W, strain pep5, active compounds read low 1.02 | S. cerevisiae deletion strains, locus YNL071W, strain lat1, active compounds read low 1.03 | S. cerevisiae deletion strains, locus YNL209W, strain ssb2, active compounds read low 0.995 | S. cerevisiae deletion strains, locus YNL248C, strain rpa49, active compounds read low 1.02 | S. cerevisiae deletion strains, locus YNL322C, strain KRE1 (second series), active compounds read low 1.03 | S. cerevisiae deletion strains, locus YNR049C, strain mso1, active compounds read low 0.986 | S. cerevisiae deletion strains, locus YOR001W, strain rrp6, active compounds read low 0.951 | S. cerevisiae deletion strains, locus YOR070C, strain gyp1, active compounds read low 0.988 | S. cerevisiae deletion strains, locus YOR080W, strain dia2, active compounds read low 0.998 | S. cerevisiae deletion strains, locus YOR083W, strain WHI5, active compounds read low 0.969 | S. cerevisiae deletion strains, locus YOR106W, strain vam3, active compounds read low 1.08 | S. cerevisiae deletion strains, locus YOR265W, strain rbl2, active compounds read low 0.969 | S. cerevisiae deletion strains, locus YOR270C, strain vph1, active compounds read low 1.07 | S. cerevisiae deletion strains, locus YOR290C, strain snf2, active compounds read low 1.03 | S. cerevisiae deletion strains, locus YPL051W, strain arl3, active compounds read low 1.02 | S. cerevisiae deletion strains, locus YPL078C, strain atp4, active compounds read low 1.03 | S. cerevisiae deletion strains, locus YPL106C, strain sse1, active compounds read low 1.12 | S. cerevisiae deletion strains, locus YPL240C, strain hsp82, active compounds read low 0.982

COc1cc([N+](=O)[O-])c(OC)cc1SCC(=O)NNC(=O)c1cc(OC)c(OC)c(OC)c1
inactive: [3] 0.982 | [4] 1.01 | [1] 0.981 | [5] 0.968 | S. cerevisiae deletion strains, locus YDL134C, strain PPH21, active compounds read low 0.991 | [6] 0.942 | [7] 0.941 | [8] 0.978 | S. cerevisiae deletion strains, locus YGR229C, strain SMI1, active compounds read low 1.01 | [9] 0.963 | [10] 1.03 | [2] 1.01 | [11] 0.983 | [12] 1.01 | [13] 0.999 | [14] 0.974 | [15] 0.999 | [16] 0.946 | [17] 1.04 | [18] 1.01 | [19] 1.01 | [20] 0.987 | [21] 0.988 | [22] 0.937 | [23] 0.98 | [24] 0.999 | [25] 0.931 | [26] 1.01 | [27] 0.939 | [28] 0.904 | [29] 1.02

COc1ccc([N+](=O)[O-])c(OC)c1C(N)=O
inactive: [3] 1.02 | [4] 1.03 | [1] 1.06 | [5] 1.06 | [6] 1.04 | [7] 0.995 | [8] 1.04 | [9] 1.11 | [10] 0.964 | [2] 1.02 | [11] 1.06 | [12] 1.02 | [14] 1.03 | [15] 0.997 | [16] 1.03 | [17] 0.989 | [18] 0.98 | [19] 1.02 | [20] 1.02 | [21] 1.04 | [22] 1.02 | [23] 1.01 | [24] 1.03 | [26] 1.01 | [27] 1.02 | [28] 1.12

COC(=O)Cc1cc(OC)c(OC)cc1[N+](=O)[O-]
active: [10] 1.1 [resistant]
inactive: [3] 1.01 | [4] 0.998 | [1] 1.02 | [5] 1.01 | [6] 1.01 | [7] 0.953 | [8] 1.03 | [9] 1.07 | [2] 0.983 | [11] 1 | [12] 0.997 | [13] 0.978 | [14] 1.16 | [15] 0.991 | [16] 0.982 | [17] 1.15 | [18] 0.997 | [19] 1 | [20] 1 | [21] 1.01 | [22] 0.977 | [23] 1.01 | [24] 0.985 | [25] 0.977 | [26] 0.974 | [27] 1.01 | [28] 1.03 | [29] 0.972

— PubChem BioAssay AID1159580 (chemical genetic matrix, 2015)
